Test results as given in the supplement of paper PMC10849652.
About 7,900 targets were measured; listed, in parts, are those with a hit and a random draw of the rest. About 0.6% of all pairs of compound and target were hits. A number with no mark means an inactive call.

What was measured:
Assay in all cases: log2 fold change, soluble protein after heating vs DMSO (PISA); higher = thermal stabilisation; K562 cells, 10 uM, 30 min; active = over 0.2 and 3.5 SD of the protein, either way, in both replicates (recomputed)
[1] = compound: C1COCCN1CCN2C3=CC=CC=C3N=C2NC(=O)C4=CC(=CC=C4)[N+](=O)[O-] [IRAK-1-4 Inhibitor I]
Method in brief: (§1)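 K562 cells at 2×10^6 cells/mL were treated for 30 min with 10 μM compound, and aliquots were heated for 3 min over 48°C-58°C before pooling. Extraction used PBS with 0.5% NP-40 at 4°C, and soluble protein was the supernatant after 21,000xg for 90 min, measured by TMTpro 16plex LC-MS/MS with channel sums equalised. Thermal stability values, relative to control samples and from duplicates, are log2 fold changes.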

[2] = compound: C=CC(=O)N1CCC[C@@H](n2nc(-c3ccc(Oc4ccccc4)cc3)c3c(N)ncnc32)C1 [ibrutinib]
Method in brief: as §1

[3] = compound: CC(=O)c1cnc2ccc(-c3cc(Cl)c(O)c(Cl)c3)nc2c1N[C@H]1CC[C@H](CN(C)C)CC1
Method in brief: as §1

[4] = compound: CC(C)(C)Cn1c(N)nc2ccc(-c3[nH]c(C(C)(C)C)nc3-c3ccc(F)cc3)nc21 [ralimetinib]
Method in brief: as §1

[5] = compound: CC(C)(O)CC(=O)NCCn1ccc2ncnc(Nc3ccc(Oc4cccc(C(F)(F)F)c4)c(Cl)c3)c21
Method in brief: as §1

[6] = compound: CC(C)C1=C2N=C(C=C(N2N=C1)NCC3=CC=CC=C3)NCCCCCCN
Method in brief: as §1

[7] = compound: CC(C)C[C@@H](C=O)NC(=O)[C@H](CC(C)C)NC(=O)[C@H](CC(C)C)NC(=O)OCc1ccccc1
Method in brief: as §1

[8] = compound: CC(C)N(C[C@H]1O[C@@H](n2cnc3c(N)ncnc32)[C@H](O)[C@@H]1O)[C@H]1C[C@@H](CCc2nc3cc(C(C)(C)C)ccc3[nH]2)C1 [pinometostat]
Method in brief: as §1

[9] = compound: CC1=C(C(CC(=O)N1)C2=CC=C(C=C2)C(F)(F)F)C(=O)NC3=C(C=C4C(=C3)C=NN4)F
Method in brief: as §1

[10] = compound: CC1=C(C2=C(C=C1)C(=O)C3=CC=CC=C3N2CCCN)C
Method in brief: as §1

[11] = compound: CC1=C(C=C(C=C1)NC(=O)C2=CC(=CC=C2)C(C)(C)C#N)NC3=CC4=C(C=C3)N=CN(C4=O)C
Method in brief: as §1

[12] = compound: CC1=C(C=C(C=C1)NC(=O)C2=CC(=CC=C2)N(C)C)NC(=O)C3=CC=C(C=C3)O
Method in brief: as §1

[13] = compound: CC1=CC=C(C=C1)SC2=C3C=C(SC3=CN=C2)C(=O)N
Method in brief: as §1

[14] = compound: CC1=NC(=CC=C1)C2=C(N=C(N2)C(C)(C)C)C3=CC4=NC=CN=C4C=C3
Method in brief: as §1

[15] = compound: CCCCN(Cc1ccc(C(=O)NO)cc1)C(=O)Nc1ccccc1 [Nexturastat A]
Method in brief: as §1

[16] = compound: CCCS(=O)(=O)Nc1ccc(F)c(C(=O)c2c[nH]c3ncc(-c4ccc(Cl)cc4)cc23)c1F [vemurafenib]
Method in brief: as §1

[17] = compound: CCCS(=O)(=O)Nc1ccc(F)c(C(=O)c2c[nH]c3ncc(Cl)cc23)c1F
Method in brief: as §1

[18] = compound: CCCc1cc(C)[nH]c(=O)c1CNC(=O)c1cc(-c2ccnc(N3CCN(C)CC3)c2)cc2c1cnn2C(C)C
Method in brief: as §1

[19] = compound: CCN(CC)Cc1ccc2cc(COC(=O)Nc3ccc(C(=O)NO)cc3)ccc2c1 [givinostat]
Method in brief: as §1

[20] = compound: CCN(CCCOc1ccc2c(Nc3cc(CC(=O)Nc4cccc(F)c4)[nH]n3)ncnc2c1)CCOP(=O)(O)O [barasertib]
Method in brief: as §1

Sequence of UniProt Q16850 (Q16850 whole entry, looked up): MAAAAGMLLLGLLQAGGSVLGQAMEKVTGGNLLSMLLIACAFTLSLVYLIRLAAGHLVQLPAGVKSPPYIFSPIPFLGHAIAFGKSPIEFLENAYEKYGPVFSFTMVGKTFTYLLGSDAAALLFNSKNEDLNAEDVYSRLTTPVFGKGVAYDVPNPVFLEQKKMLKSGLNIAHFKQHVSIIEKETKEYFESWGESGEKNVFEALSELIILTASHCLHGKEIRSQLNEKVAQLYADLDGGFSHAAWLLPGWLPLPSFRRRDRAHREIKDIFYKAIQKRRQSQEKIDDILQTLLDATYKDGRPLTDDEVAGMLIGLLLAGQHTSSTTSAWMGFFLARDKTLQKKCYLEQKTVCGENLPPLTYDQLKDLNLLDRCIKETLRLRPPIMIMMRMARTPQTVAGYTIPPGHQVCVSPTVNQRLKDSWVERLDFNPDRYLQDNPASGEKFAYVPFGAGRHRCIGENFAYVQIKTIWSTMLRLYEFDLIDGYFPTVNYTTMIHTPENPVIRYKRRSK
Sequence of UniProt P26641 (P26641 whole entry, looked up): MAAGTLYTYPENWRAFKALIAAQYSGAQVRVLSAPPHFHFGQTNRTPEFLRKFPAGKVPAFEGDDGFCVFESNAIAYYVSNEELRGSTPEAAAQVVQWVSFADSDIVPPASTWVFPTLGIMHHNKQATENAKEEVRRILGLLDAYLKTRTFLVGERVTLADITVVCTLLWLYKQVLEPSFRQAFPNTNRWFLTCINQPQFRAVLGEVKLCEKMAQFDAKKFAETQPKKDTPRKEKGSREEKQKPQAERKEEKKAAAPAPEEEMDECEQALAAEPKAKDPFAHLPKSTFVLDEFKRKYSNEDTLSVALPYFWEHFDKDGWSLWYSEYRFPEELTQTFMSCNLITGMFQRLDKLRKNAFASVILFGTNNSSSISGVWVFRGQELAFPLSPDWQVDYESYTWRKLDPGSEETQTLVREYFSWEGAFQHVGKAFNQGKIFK
Sequence of UniProt P34913 (P34913 whole entry, looked up): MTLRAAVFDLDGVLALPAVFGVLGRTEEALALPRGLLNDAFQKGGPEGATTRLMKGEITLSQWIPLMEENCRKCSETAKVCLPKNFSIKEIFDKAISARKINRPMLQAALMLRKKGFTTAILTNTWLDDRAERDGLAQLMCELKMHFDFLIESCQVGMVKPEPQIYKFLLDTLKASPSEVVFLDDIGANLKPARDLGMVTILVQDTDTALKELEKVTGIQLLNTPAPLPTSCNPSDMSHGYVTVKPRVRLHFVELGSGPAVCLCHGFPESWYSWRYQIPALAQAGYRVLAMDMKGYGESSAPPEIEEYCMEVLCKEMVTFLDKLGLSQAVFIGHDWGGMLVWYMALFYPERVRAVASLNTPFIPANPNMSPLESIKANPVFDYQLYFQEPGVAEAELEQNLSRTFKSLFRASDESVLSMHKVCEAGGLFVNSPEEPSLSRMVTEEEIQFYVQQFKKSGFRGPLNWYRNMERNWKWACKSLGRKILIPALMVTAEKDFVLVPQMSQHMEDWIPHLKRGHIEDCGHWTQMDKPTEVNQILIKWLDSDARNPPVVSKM
Sequence of UniProt P98082 (P98082 whole entry, looked up): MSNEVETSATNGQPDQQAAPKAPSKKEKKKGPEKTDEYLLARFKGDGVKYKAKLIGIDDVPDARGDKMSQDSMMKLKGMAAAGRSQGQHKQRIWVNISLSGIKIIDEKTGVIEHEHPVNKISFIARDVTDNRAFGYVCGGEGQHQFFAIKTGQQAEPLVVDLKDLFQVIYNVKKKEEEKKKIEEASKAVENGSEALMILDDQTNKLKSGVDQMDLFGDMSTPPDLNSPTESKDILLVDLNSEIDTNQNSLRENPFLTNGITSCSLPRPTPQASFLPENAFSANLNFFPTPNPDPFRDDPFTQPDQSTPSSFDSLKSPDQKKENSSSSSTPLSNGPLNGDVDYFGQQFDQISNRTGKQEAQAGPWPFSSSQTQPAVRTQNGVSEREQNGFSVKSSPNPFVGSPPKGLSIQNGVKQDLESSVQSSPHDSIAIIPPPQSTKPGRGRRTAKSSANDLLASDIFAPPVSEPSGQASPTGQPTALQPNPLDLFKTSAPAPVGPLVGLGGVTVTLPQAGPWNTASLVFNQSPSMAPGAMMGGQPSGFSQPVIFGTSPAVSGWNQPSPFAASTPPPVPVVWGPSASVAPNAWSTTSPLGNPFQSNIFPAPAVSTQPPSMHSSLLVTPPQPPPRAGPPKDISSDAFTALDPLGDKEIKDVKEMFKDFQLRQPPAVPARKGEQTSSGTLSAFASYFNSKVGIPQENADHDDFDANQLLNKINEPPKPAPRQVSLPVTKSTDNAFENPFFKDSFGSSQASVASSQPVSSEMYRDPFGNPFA
Sequence of UniProt Q04637 (Q04637 whole entry, looked up): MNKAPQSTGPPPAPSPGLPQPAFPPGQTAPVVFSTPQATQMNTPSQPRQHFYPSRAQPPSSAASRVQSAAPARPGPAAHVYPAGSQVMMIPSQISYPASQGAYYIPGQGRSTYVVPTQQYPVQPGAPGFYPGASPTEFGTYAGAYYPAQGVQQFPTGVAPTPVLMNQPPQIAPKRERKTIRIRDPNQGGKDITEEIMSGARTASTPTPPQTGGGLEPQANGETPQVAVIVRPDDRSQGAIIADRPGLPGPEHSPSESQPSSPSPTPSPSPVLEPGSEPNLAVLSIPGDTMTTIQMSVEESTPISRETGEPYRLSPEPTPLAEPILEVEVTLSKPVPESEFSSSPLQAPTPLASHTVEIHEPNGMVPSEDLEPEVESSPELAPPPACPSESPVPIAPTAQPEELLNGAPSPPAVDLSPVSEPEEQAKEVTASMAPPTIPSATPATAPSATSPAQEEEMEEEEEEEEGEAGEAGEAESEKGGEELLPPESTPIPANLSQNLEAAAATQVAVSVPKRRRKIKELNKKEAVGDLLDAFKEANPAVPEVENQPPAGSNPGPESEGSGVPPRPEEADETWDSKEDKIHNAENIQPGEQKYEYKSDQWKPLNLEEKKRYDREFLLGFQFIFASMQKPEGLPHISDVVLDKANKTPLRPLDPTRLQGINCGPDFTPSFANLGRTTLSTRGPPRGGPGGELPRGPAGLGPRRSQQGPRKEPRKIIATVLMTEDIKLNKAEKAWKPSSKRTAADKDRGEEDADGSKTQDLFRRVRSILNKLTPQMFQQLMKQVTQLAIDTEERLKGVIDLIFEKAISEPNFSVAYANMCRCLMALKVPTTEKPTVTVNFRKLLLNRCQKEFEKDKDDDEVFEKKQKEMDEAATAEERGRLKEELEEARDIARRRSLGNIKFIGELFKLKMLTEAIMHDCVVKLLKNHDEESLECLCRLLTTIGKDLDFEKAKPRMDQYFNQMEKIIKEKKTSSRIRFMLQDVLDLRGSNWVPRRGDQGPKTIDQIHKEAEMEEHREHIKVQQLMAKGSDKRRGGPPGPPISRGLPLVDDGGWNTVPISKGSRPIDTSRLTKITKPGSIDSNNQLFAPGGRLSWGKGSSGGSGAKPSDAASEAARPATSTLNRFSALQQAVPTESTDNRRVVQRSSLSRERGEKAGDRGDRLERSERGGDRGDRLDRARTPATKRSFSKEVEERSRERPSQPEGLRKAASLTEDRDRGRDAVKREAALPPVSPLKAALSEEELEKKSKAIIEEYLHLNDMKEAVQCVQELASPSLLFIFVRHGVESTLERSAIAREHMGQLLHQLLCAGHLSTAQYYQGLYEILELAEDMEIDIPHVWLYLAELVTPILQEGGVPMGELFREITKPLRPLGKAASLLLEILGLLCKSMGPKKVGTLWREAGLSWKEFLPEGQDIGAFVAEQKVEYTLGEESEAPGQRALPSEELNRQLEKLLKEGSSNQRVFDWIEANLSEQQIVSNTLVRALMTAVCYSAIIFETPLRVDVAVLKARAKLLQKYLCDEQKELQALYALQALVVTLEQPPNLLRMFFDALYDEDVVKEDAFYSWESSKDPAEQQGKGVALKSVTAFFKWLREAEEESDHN
Sequence of UniProt Q9HBU6 (Q9HBU6 whole entry, looked up): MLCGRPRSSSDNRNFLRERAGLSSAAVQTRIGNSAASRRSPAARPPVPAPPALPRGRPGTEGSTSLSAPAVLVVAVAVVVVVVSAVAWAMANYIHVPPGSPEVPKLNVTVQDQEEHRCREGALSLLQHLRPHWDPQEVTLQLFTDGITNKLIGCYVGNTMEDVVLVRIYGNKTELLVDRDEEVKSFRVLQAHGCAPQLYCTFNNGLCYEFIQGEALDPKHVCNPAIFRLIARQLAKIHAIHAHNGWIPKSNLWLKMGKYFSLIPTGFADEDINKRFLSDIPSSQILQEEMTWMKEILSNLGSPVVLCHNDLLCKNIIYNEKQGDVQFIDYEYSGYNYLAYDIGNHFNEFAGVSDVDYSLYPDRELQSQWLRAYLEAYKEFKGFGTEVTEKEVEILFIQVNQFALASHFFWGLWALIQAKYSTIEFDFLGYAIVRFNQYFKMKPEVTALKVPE
Sequence of UniProt P07711 (P07711 whole entry, looked up): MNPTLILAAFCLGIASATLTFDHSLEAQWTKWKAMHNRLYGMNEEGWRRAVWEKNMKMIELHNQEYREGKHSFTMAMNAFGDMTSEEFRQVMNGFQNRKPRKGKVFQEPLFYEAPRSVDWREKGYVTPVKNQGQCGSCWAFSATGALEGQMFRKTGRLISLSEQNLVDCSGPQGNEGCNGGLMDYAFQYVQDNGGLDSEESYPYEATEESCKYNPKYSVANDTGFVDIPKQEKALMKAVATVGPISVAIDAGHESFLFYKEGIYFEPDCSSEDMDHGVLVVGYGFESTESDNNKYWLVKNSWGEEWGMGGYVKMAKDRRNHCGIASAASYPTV
Sequence of UniProt Q9NSI2 (Q9NSI2 whole entry, looked up): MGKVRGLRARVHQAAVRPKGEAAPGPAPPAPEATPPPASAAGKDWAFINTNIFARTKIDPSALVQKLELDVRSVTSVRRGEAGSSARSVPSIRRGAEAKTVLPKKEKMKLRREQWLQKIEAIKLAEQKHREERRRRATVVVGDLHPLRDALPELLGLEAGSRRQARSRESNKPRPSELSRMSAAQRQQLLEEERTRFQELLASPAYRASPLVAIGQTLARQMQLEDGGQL
Sequence of UniProt Q96GE9 (Q96GE9 whole entry, looked up): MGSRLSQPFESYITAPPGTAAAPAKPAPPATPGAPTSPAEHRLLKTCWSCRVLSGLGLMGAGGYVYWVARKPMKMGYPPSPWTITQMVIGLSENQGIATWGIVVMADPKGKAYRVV

Target | log2 fold change [1] | log2 fold change [2] | log2 fold change [3] | log2 fold change [4] | log2 fold change [5] | log2 fold change [6] | log2 fold change [7] | log2 fold change [8] | log2 fold change [9] | log2 fold change [10] | log2 fold change [11] | log2 fold change [12] | log2 fold change [13] | log2 fold change [14] | log2 fold change [15] | log2 fold change [16] | log2 fold change [17] | log2 fold change [18] | log2 fold change [19] | log2 fold change [20]
DBR1 (UniProt Q9UK59) | -0.04 | 0.02 | -0.043 | 0.037 | 0.006 | 0.032 | -0.026 | -0.012 | 0.065 | 0.114 | -0.005 | 0.028 | 0.007 | 0.049 | -0.007 | 0.024 | 0.037 | -0.033 | -0.16 | -0.022
EEF1G isoform 2 (UniProt P26641) | -0.02 | -0.083 | 0.044 | 0.059 | 0.006 | -0.067 | -0.024 | 0.042 | -0.015 | 0.017 | 0.035 | -0.015 | 0.014 | 0.049 | -0.062 | 0.07 | 0.101 | 0.095 | -0.013 | 0.037
DAB2 (UniProt P98082) | -0.009 | 0.004 | -0.093 | 0.082 | -0.119 | -0.02 | 0.138 | 0.049 | -0.031 | -0.075 | 0.016 | 0.015 | -0.03 | -0.046 | 0.058 | -0.033 | 0.064 | 0.036 | 0.109 | 0.072
CTNNB1 (UniProt P35222) | -0.028 | -0.116 | 0.263 | -0.045 | -0.056 | -0.007 | 0.081 | -0.021 | -0.057 | 0.003 | -0.118 | -0.018 | 0.09 | -0.028 | 0.172 | -0.22 | -0.002 | -0.134 | 0.129 | 0.04
CYP51A1 (UniProt Q16850) | -0.129 | 0.039 | -0.028 | 0.064 | 0.245 | 0.782 (active) | 0.07 | 0.045 | -0.013 | -0.006 | 0.063 | -0.036 | -0.098 | -0.133 | 0.024 | 0.029 | -0.015 | 0.07 | 0.007 | 0.01
DAG1 (UniProt Q14118) | -0.019 | -0.024 | -0.029 | -0.076 | 0.003 | 0.169 | 0.008 | 0.04 | -0.008 | 0.067 | -0.053 | -0.019 | -0.013 | 0.001 | -0.005 | 0.005 | -0.06 | -0.028 | 0.019 | 0.011
EIF4G1 isoform 8 (UniProt Q04637) | -0.124 | -0.148 | -0.3 | 0.057 | -0.053 | -0.387 | 0.046 | 0.149 | 0.096 | 0.018 | -0.028 | -0.011 | 0.004 | 0.006 | 0.169 | 0.013 | 0.028 | 0.119 | 0.057 | 0.067
EPHX2 (UniProt P34913) | 0.044 | 0.096 | -0.024 | -0.026 | -0.018 | 0.285 (active) | 0.012 | 0.144 | 0.073 | -0.006 | 0.112 | 0.129 | 0.031 | -0.017 | 0.193 | -0.012 | -0.025 | -0.075 | -0.014 | -0.029
ERCC2 (UniProt P18074) | -0.01 | 0.003 | -0.165 | 0.014 | 0.016 | -0.068 | 0.03 | 0.078 | 0.021 | -0.016 | -0.024 | 0.014 | -0.005 | -0.038 | 0.035 | 0.166 | 0.036 | 0.021 | 0.095 | -0.007
DMAC1 (UniProt Q96GE9) | 0.018 | 0.048 | 0.034 | -0.011 | 0.072 | 0.019 | 0.067 | -0.002 | 0.063 | -0.013 | -0.173 | 0.041 | 0.116 | 0.005 | -0.071 | -0.18 | -0.035 | -0.04 | -0.179 | 0.074
DNAJC1 (UniProt Q96KC8) | 0.017 | 0.02 | -0.026 | -0.081 | -0.117 | -0.462 (active) | 0.025 | -0.037 | -0.012 | 0.019 | 0.027 | 0 | 0.014 | 0.049 | -0.079 | -0.007 | 0.037 | -0.13 | -0.013 | 0.047
ETNK1 (UniProt Q9HBU6) | 0.035 | -0.05 | 0.044 | -0.017 | -0.205 | 0.087 | 0.043 | 0.019 | -0.015 | 0.079 | 0.241 | -0.054 | 0.022 | 0.02 | -0.177 | 0.006 | 0.172 | -0.076 | 0.042 | 0.005
EHBP1L1 (UniProt Q8N3D4) | -0.044 | -0.054 | -0.077 | 0.083 | -0.001 | -0.034 | 0.05 | 0.086 | -0.049 | 0.028 | 0 | -0.02 | -0.003 | -0.043 | 0.011 | 0.034 | 0.007 | 0.025 | 0.026 | 0.016
FAM207A (UniProt Q9NSI2) | -0.043 | -0.082 | 0.057 | 0.123 | -0.033 | -0.066 | 0.088 | 0.024 | 0.005 | 0.038 | -0.086 | 0.11 | -0.006 | 0.024 | -0.047 | 0.038 | -0.006 | 0.44 | 0.148 | -0.036
CTSL (UniProt P07711) | 0.068 | 0.009 | 0.099 | 0.022 | -0.014 | -0.412 (active) | 0.098 | -0.006 | -0.01 | -0.031 | -0.083 | 0.014 | -0.049 | 0.013 | 0.085 | -0.023 | -0.05 | 0.033 | 0.121 | 0.092
FADS1, A0A0A0MR51 | 0.085 | 0.015 | -0.07 | 0.017 | 0.355 (active) | -0.044 | 0.05 | 0.027 | -0.013 | 0.003 | 0.09 | -0.019 | 0.008 | 0.069 | -0.006 | -0.002 | 0.021 | -0.034 | -0.274 (active) | 0.031
